Screening data (PubChem)
Mtb bLac sens – beta-lactam sensitization of Mtb H37Rv; 330,000 compounds, 0.27% hits; M. tuberculosis H37Rv growth with meropenem, percent inhibition; inhibition, % at 25 µM; call rule not given here;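 also: growth measured after seven days incubation then overnight dye step; 0% = bacteria only wells and 100% = bacteria with antibiotic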
UGM FP inh – Mtb UDP-galactopyranose mutase inhibition; inhibition, % at 10 µM; 320,000 compounds, 0.06% hits; purified UGM, fluorescence polarization probe displacement; in the data active = inhibition above about 10%, passing the limit was not always enough; inconclusive = no clear call, values can overlap the other calls
Target sequence (P9WIQ1 whole entry, looked up): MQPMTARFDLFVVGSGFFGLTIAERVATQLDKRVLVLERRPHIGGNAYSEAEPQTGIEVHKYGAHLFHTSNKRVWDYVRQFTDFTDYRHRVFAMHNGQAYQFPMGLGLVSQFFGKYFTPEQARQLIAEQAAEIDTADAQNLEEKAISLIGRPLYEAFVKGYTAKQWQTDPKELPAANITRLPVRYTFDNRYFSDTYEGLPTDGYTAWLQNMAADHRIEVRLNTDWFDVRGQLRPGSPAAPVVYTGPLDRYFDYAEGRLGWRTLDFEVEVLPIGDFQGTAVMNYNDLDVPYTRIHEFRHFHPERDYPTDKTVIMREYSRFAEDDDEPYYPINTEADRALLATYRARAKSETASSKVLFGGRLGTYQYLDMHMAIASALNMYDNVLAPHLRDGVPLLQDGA
Rv3671c inh – Rv3671c (M. tuberculosis) protease inhibition; P9WHR9; inhibition, % at 5.96 µM; 320,000 compounds, 0.048% hits; AID 2606; in the data active = inhibition above about 38%;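 also: extracellular domain of Rv3671c used as enzyme; 0% = enzyme with DMSO and 100% = no enzyme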
Mtb hypoxia rep – reduces hypoxia-regulated biosensor signal in M. tuberculosis; 300,000 compounds, 0.1% hits; fluorescence inhibition, % (no concentration beside the values); M. tuberculosis hypoxia-regulated fluorescent reporter, fluorescence; AID 1159583; in the data active = fluorescence inhibition mostly above about 23%, no sharp cut-off; inactive = mostly below about 17%
VHR inh abs – blocks human VHR1 dual specificity phosphatase. P51452. recombinant VHR phosphatase, pNPP absorbance. inhibition, % at 13.3 µM. 290,000 compounds, 0.52% hits; in the data active = inhibition above about 50%
Target sequence (P51452 whole entry, looked up): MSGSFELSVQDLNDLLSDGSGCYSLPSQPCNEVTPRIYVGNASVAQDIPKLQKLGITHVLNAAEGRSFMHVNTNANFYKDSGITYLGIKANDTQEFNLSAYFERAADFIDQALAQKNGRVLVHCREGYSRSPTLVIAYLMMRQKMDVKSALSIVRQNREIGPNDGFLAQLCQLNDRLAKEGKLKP
Active calls of the source: *; u = inconclusive; x = no result given. This is a sample that favours compounds with a hit; in the whole collection about 0.59% have one here.

SMILES | Mtb bLac sens | UGM FP inh | Rv3671c inh | Mtb hypoxia rep | VHR inh abs
Cc1ccc(/C=C/C(=O)N2CCN(Cc3ccccc3)CC2)o1 | -1 | 1 | 1 | 59* | -7
Cc1cc(C)c(NC(=O)c2cn3c4c(c(N5CCN(C)CC5)c(F)cc4c2=O)OCC3C)c(C)c1 (stereo unspecified) | -5 | x | -7 | 6 | 2
Cc1ccc(OCC(=O)NN=Cc2c(C)[nH]n(-c3ccccc3)c2=O)c([N+](=O)[O-])c1 | x | x | x | 2 | x
O=C(NCCCN1CCOCC1)c1ccc2c(c1)N(Cc1ccccc1)C(=O)c1ccccc1S2=O (stereo unspecified) | -9 | 5 | -3 | -17 | 60*
CC(C)(C)CC(=O)Nc1nnc(SCC(=O)N2CCCCC2)s1 | -2 | 1 | -1 | -1 | 7
COc1ccc(C(=O)NCc2cc(C(C)C)no2)cc1OC1CCN(C(C)C)CC1 | 1 | 3 | 8 | 2 | 13
O=C(Nc1nnc(-c2ccc(Br)cc2)o1)C1=COCCO1 | 97 | 5 | 2 | 5 | x
NC(=Nc1ccc(Br)cc1)c1ccccc1 | 0 | -2 | 3 | 3 | 51*
Cc1ccn(C(=O)c2cc3ccccc3oc2=O)n1 | -7 | 2 | -7 | 4 | 2
Cc1ccc2nc(NC(=O)c3ccccn3)sc2c1 | 97 | -4 | -14 | 10 | 52*
CCOC(=O)c1c(C)oc2c1c(C=NCC1CCCO1)c(O)c1ccccc12 (stereo unspecified) | x | x | x | x | 51*
O=C(c1cccc(-c2ccccc2)c1)N1CC[C@@H](N2CCC(O)CC2)[C@H](O)C1 | -1 | -1 | 9 | x | 51*
CCN(CC)S(=O)(=O)c1ccc(Cl)c(NC(=O)CSc2cccc[n+]2[O-])c1 | -5 | -1 | 7 | 11 | 8
CCn1c(O)c(N=NC(=O)c2ccc(CSc3nncn3C)cc2)c2ccccc21 | 94 | -2 | -10 | 42* | 3
COc1ccc2c(C)c(C(=O)N3CC[C@@H](N4CCC(O)CC4)[C@H](O)C3)oc2c1 | -8 | -1 | 4 | 9 | 27
CCn1c(SCC(=O)N2CCc3ccccc32)nnc1-c1ccncc1 | -4 | 0 | -1 | -1 | 17
O=C(CS(=O)c1ccc(C(F)(F)F)cc1[N+](=O)[O-])Oc1ccc(Cl)cc1 (stereo unspecified) | 93 | 0 | 5 | 6 | 51*
O=c1c2ccccc2nc2c3ccccc3c(NCCN3CCOCC3)nn12 | -7 | 3 | 7 | -7 | 16
COc1ccc(-n2c(SCC(=O)N(C)c3ccccc3)nc3c([nH]c4ccccc43)c2=O)cc1OC | 1 | -1 | 4 | -11 | -2
CC(C)OCCCNC(=O)c1ccc(CN2CCc3ccccc3C2)cc1 | -3 | 1 | -6 | 19 | -12
CCCCCSc1nc2c(c(=O)[nH]c(=O)n2C)n1CCc1ccccc1 | -6 | 0 | 3 | 11 | 5
O=c1[nH]c(N/N=C\c2ccc(F)cc2)nc2ccccc12 | 5 | 3 | 1 | x | 57*
N#C/C(=C\c1cccc(NC(=O)c2ccccc2Cl)c1)C(=O)NCCc1ccccc1 | -2 | -2 | -17 | 12 | 55*
COc1ccc2c(c1)c(=O)oc1c(C)c(OCc3ccc(C(=O)O)cc3)ccc12 | 62 | -2 | -9 | x | 52*
Cc1ccc(C(C)NC(=O)c2ccc3c(c2)OCCO3)cc1C (stereo unspecified) | -7 | -2 | -11 | 15 | 55*
SMILES | Mtb bLac sens | UGM FP inh | Rv3671c inh | Mtb hypoxia rep | VHR inh abs
O=C(CCC1COc2ccccc2O1)Nc1ccccn1 (stereo unspecified) | -12 | 1 | -4 | x | 2
O=C(CSc1nnc(-c2ccco2)o1)NCCc1ccccc1 | 99 | -1 | -1 | 38* | x
Cn1c(C=O)c(C#CC(C)(C)O)c2ccccc21 | 17 | 1 | 3 | 14 | x
Cn1c(=O)[nH]c(=O)c2c1nc(N)n2Cc1ccccc1 | 1 | -1 | 0 | 3 | 52*
O=C(c1cc(COc2ccc3ncccc3c2)on1)N1CCCC(O)C1 (stereo unspecified) | 14 | 2 | 10 | 4 | 39
C#CCn1cc(C=NNc2nc3ccccc3[nH]2)c2ccccc21 | x | x | x | 4 | x
C/C(=N/Nc1ccnc2cc(Cl)ccc12)c1ccc(N)cc1 | -5 | 0 | 37 | x | x
CCc1ccc2[nH]c(=O)c(CN(CCCN3CCOCC3)C(=O)Nc3ccc(Cl)cc3)cc2c1 | 73 | -1 | -1 | x | 53*
N#Cc1ccc(C23CC4(C2)C(CN(Cc2ccc(-c5ccccc5)cc2)C4c2ccccc2)C3c2ccccc2)cc1 (stereo unspecified) | x | x | x | 1 | x
COCc1cc(C)nc(SCC(=O)Nc2ccccc2N2CCOCC2)c1C#N | -1 | -5 | 4 | 7 | -9
CCOC(=O)C1=C(NC(=S)NC(=O)c2ccccc2)c2ccccc2CC1(C)CC (stereo unspecified) | 12 | 1 | -2 | -3 | -8
COc1ccccc1N1CCN(C(=O)CCNC(=O)Cn2ccc3ccccc3c2=O)CC1 | 14 | -2 | -2 | -1 | 28
Cc1ccc(-c2ccc(/C=C(\C#N)C(=O)Nc3cc(C)nn3-c3ccccc3)o2)cc1 | -14 | 48* | 3 | x | -12
CCOC(=O)C1=C(C)NC(C)=C(C(=O)OCC)C1C(=O)OCC(=O)N1CCOCC1 | -1 | -1 | -1 | 8 | x
CN(CC(=O)Nc1ccc(OC(F)(F)F)cc1)C(=O)/C=C/c1cc2c(cc1[N+](=O)[O-])OCO2 | u | 0 | -1 | 30* | x
COc1cc(C(=O)NCC(=O)NCC(c2ccco2)N2CCCCC2)cc(OC)c1OC (stereo unspecified) | 1 | 1 | 0 | -2 | x
CCC(=O)N1N=C(c2ccccc2)CC1c1ccccc1 (stereo unspecified) | 2 | 0 | -3 | 4 | 6
O=C(c1ccc(F)cc1)N1CCC2(CC1)NCCc1[nH]cnc12 | -6 | 2 | 0 | -6 | 56*
O=C(Cc1ccc(Cl)c(Cl)c1)NN=Cc1cccnc1 | x | x | x | 0 | x
Cc1c(C(=O)Nc2c(F)cccc2F)sc2ncn(CC(=O)N3CCCCC3)c(=O)c12 | 2 | 0 | 7 | 4 | 2
COc1ccc(OCC(O)Cn2c(N3CCCCC3)nc3c2c(=O)[nH]c(=O)n3C)cc1 (stereo unspecified) | 2 | 0 | 0 | 10 | 17
CCN(CC)c1ccc2nc3ccccc3[n+](CC)c2c1 | 99 | 4 | -2 | x | -14
Nc1ccc(S(=O)(=O)Nc2nc3ccccc3o2)cc1 | 52 | 4 | 7 | 75* | 23
CCOc1ccc(OCCn2c(=S)[nH]c3ccccc32)cc1 | -1 | -1 | x | 6 | 0
c1cc(-c2sc(-c3ccncc3)c(-c3ccncc3)c2-c2ccncc2)ccn1 | 52 | 0 | -6 | -3 | 53*
O=c1c(Cc2ccc(Cl)cc2)c(O)ccn1Cc1cccs1 | -1 | 0 | 4 | -1 | 50*
CSc1ccc(C(=O)C2CCCN(Cc3cccnc3)C2)cc1 (stereo unspecified) | 1 | 2 | 2 | x | 58*
O=C(Nc1nnc(-c2ccccc2Cl)o1)c1nc2ccccc2s1 | 92 | 3 | 22 | 7 | 53*
Cc1cc(NC(=O)Cn2ccsc2=N)c([N+](=O)[O-])cc1C | -4 | 1 | -2 | -1 | 16
Cc1cc(-c2nn(-c3ccccc3F)cc2CN2CCCC(O)C2)c(C)s1 (stereo unspecified) | 24 | 1 | -4 | -2 | 53*
